Screens as filed in PubChem.
Most compounds without a hit are left out; they make up all but 13% or so of the library.
HCMV inh = inhibitors of human cytomegalovirus; hit rate 4.5% among 410,000; activity change, negative = inhibition, % at 57.5 µM; AID 1259415; HFF cells, HCMV-luciferase reporter, 72 h; stronger effect = lower value; in the data active = activity change below about -60%; inconclusive = no clear call, values can overlap the other calls; inactive = above about -39%
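Compounds were evaluated in HFFs infected with an HCMV luciferase reporter virus (MOI 1 PFU/cell). Luciferase in lysates collected 72 h post infection served as the replication measure.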
Pf growth 96h = P. falciparum growth inhibition at 96 hours; P. falciparum luciferase reporter growth, 96 h; Potency, µM (doses to about 28.7 µM), most hits filed as inhibitors; hit rate 6.9% among 320,000; AID 504834
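96 h incubation, 37 C, 5% CO2, of luciferase-reporter P. falciparum-infected RBCs (2% hematocrit, 0.05% parasitemia final) with test compounds; endpoint luminescence.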
Pf growth 48h = P. falciparum growth inhibition at 48 hours (one generation); P. falciparum luciferase growth in erythrocytes, 48 h; Potency, µM (titrated, usually from 28.7 µM), actives largely listed as inhibitors; hit rate 5.9% among 310,000; AID 504832
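Parasite viability was followed by luminescence of a genomically integrated firefly luciferase. Cultures held 0.1% parasitemia at 2% hematocrit (final), incubated under 5% CO2 at 37 C.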
HCV inh = inhibitors of hepatitis C virus infection; Huh7.5.1 HCVcc-Cre infection, luciferase reporter, 44 h; Potency, µM (highest dose often 41.8 µM), actives largely listed as inhibitors; hit rate 3.4% among 340,000; AID 651820
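Whole-lifecycle infectious HCVcc-Cre system; cells 1,000/well, compound then virus (~0.5 moi) added 4 h after plating, 44 h culture. Luciferase read 15 sec following 15 min substrate incubation, room temp.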
Each line names hits and unclear results; the compound was inactive in the other large screens. Unless noted, calls follow the shape of the dose curve; as a rule, active = well fitted inhibition curve with a large enough effect; inconclusive = small, poorly fitted or top-dose-only effect, or another doubt; inactive = no such curve, though single readings can be large or run the other way.

COc1ccc(CNC(=O)C2CCN(S(=O)(=O)N3CCCC3)CC2)cc1	HCMV inh active
O=C(CSc1nc2ccccc2nc1Cc1ccccc1)N1CCc2ccccc21	none (no result: Pf growth 96h, Pf growth 48h, HCV inh)
Cc1ccc(S(=O)(=O)N2CCCC2C(=O)Nc2ccc(Br)cc2)cc1 (stereo unspecified)	HCMV inh -61.2 (no result: Pf growth 96h, Pf growth 48h, HCV inh)
CCc1ccc(S(=O)(=O)/N=C2\C=CC(=O)c3ccccc32)cc1	Pf growth 96h inconclusive, Pf growth 48h 2.33µM (no result: HCMV inh, HCV inh)
CC(=O)c1cccc(NC(=O)COc2cc3oc(=O)c(CC(C)O)c(C)c3cc2Cl)c1 (stereo unspecified)	HCMV inh inconclusive, Pf growth 96h 10.4µM, Pf growth 48h inconclusive, HCV inh inconclusive
Cc1ccc(C)n1CCN1CCN(S(=O)(=O)c2ccc(F)cc2F)CC1	Pf growth 96h 13.1µM, Pf growth 48h inconclusive
CCOc1ccc(S(=O)(=O)N2CCCC(C(=O)NCc3ccccc3)C2)cc1 (stereo unspecified)	none
Oc1ccc(NC(=S)Nc2ccc(F)cc2)cc1	none
CC(C)(C)c1ccc(/C=N/NC(=O)C[n+]2ccccc2)cc1	Pf growth 48h inconclusive
O=C(c1cccc(F)c1)N1CCN(c2cc(N3CCCCC3)c(F)cc2[N+](=O)[O-])CC1	HCMV inh -74, Pf growth 96h inconclusive, Pf growth 48h inconclusive
COc1ccc(/C=N/NC(=O)c2nc(Cl)c(Cl)c(N)c2Cl)cc1COc1ccccc1F	Pf growth 96h inconclusive, Pf growth 48h inconclusive, HCV inh inconclusive
C(=N\Nc1ncnc2sc3c(c12)CCC3)/c1ccncc1	HCMV inh inconclusive, Pf growth 48h inconclusive, HCV inh inconclusive
O=C(/C=C/c1cccc(C(F)(F)F)c1)Nc1cccc(C(F)(F)F)c1	HCMV inh -99, Pf growth 96h inconclusive, Pf growth 48h 7.4µM, HCV inh inconclusive
Cc1cc(C)c(NC(=O)CN2C(=O)c3cccnc3Oc3ccc(C)cc32)c(C)c1	none (no result: Pf growth 96h, Pf growth 48h, HCV inh)
Cc1ccccc1OCC(=O)Nc1cc(S(=O)(=O)N2CCOCC2)ccc1N1CCCC1	Pf growth 96h 7.4µM, Pf growth 48h 10µM, HCV inh inconclusive
CCOC(=O)Cc1c(C)nc2cc(-c3ccc(C(C)(C)C)cc3)nn2c1C	none (no result: Pf growth 96h, Pf growth 48h, HCV inh)
Cc1ccc(NC(=O)C2CCCN(c3ncnc4c3nc3n4CCCCC3)C2)nc1 (stereo unspecified)	HCMV inh inconclusive, Pf growth 48h inconclusive
CCN1CC2=C(OC(N)=C(C#N)C2c2cccs2)/C(=C\c2cccs2)C1 (stereo unspecified)	Pf growth 96h 9.3µM, HCV inh 14µM (no result: Pf growth 48h)
Cc1cc(Cl)ccc1NC(=O)CCS(=O)(=O)c1ccc2c(c1)CC(C)N2C(=O)C1CC1 (stereo unspecified)	HCMV inh -65.1 (no result: Pf growth 96h, Pf growth 48h, HCV inh)
CCN(CC)S(=O)(=O)c1ccc(Nc2cc(C)nc3ncnn23)cc1	Pf growth 96h inconclusive, Pf growth 48h 15µM
COc1ccc(/C=N\NC(=O)c2ccccc2OC)cc1COc1ccccc1C	Pf growth 48h 13.1µM, HCV inh inconclusive
CCC(Sc1nc2ccsc2c(=O)n1-c1ccc(Cl)c(C)c1)C(=O)NCc1ccco1 (stereo unspecified)	HCMV inh inconclusive, Pf growth 96h 12µM, Pf growth 48h 13µM, HCV inh inconclusive
CC(C)CC(=O)NC(=S)Nc1nc(-c2cccc3ccccc23)cs1	Pf growth 96h 13µM, HCV inh inconclusive
CCOC(=O)c1c(C)[nH]c(C)c1S(=O)(=O)N1CCCC(C(=O)N2CCN(c3ccccc3F)CC2)C1 (stereo unspecified)	none (no result: Pf growth 96h, Pf growth 48h, HCV inh)
O=C(CN1CCOCC1)N/N=C/c1c(O)ccc2ccccc12	Pf growth 48h inconclusive, HCV inh inconclusive
COc1ccccc1NC(=O)c1nn(C)c2c1CS(=O)(=O)c1ccccc1-2	none (no result: Pf growth 96h, Pf growth 48h, HCV inh)
COc1cc2c(cc1OC)C(C(C(=O)N(CCc1ccc(OC)c(OC)c1OC)CCc1ccc(OC)c(OC)c1OC)c1ccccc1)=NCC2 (stereo unspecified)	Pf growth 96h 1.5µM, Pf growth 48h 1.3µM (no result: HCMV inh, HCV inh)
Cc1ccc(-c2c(C(=O)N/N=C/c3ccc(C)o3)nnn2-c2nonc2N)cc1	Pf growth 96h 2.33µM, Pf growth 48h inconclusive
COc1cccc2c1Oc1ncccc1N(C(=O)CCC(=O)NCc1ccc(N(C)C)cc1)C2	none (no result: Pf growth 96h, Pf growth 48h, HCV inh)
O=C(N/N=C/c1ccc(O)c(Br)c1)c1cc2c(ccc3ccccc32)o1	Pf growth 96h inconclusive, Pf growth 48h inconclusive
O=C(NC1CCCC1)c1ccc2c(=O)n(Cc3ccccc3)c(SCc3ccccc3F)nc2c1	none (no result: Pf growth 96h, Pf growth 48h, HCV inh)
COc1ccc(S(=O)(=O)N(C)c2ccc(C(=O)N3CCN(c4ccccc4)CC3)cc2)cc1OC	Pf growth 96h inconclusive, Pf growth 48h 15µM, HCV inh inconclusive
CCc1ccccc1N(C)C(=O)c1cn(CC(C)C)c(=O)c2cc(OC)c(OC)cc12	none (no result: Pf growth 96h, Pf growth 48h, HCV inh)
Cc1ccc(NC(=O)Cn2c(=O)n(Cc3ccccc3)c(=O)c3sc4ccccc4c32)cc1	none (no result: Pf growth 96h, Pf growth 48h, HCV inh)
C=CCn1c(SC(C)C(=O)c2c(N)n(C)c(=O)n(C)c2=O)nnc1-c1ccoc1C (stereo unspecified)	Pf growth 96h 8.28µM, Pf growth 48h 11.7µM
CCOc1ccc(NC(=O)CSc2nnc(-c3ccc(OCC)cc3)o2)cc1	none (no result: Pf growth 96h, Pf growth 48h, HCV inh)
Cc1ccc(C(c2c(O)cc(C)n(Cc3ccco3)c2=O)N2CCC(C)CC2)cc1 (stereo unspecified)	none (no result: Pf growth 96h, Pf growth 48h, HCV inh)
CC1CC(C)CN(CCCNC(=O)CCNC(=O)Cn2ccc3ccccc3c2=O)C1 (stereo unspecified)	Pf growth 96h 5.22µM (no result: Pf growth 48h)
COc1ccc(/C=C/C=C2C(=O)NC(=S)NC2=O)cc1	HCV inh inconclusive (no result: Pf growth 96h, Pf growth 48h)
O=C(c1ccco1)N1CCN(c2ncnc3sc4c(c23)CCC4)CC1	HCMV inh -66.7, Pf growth 48h inconclusive, HCV inh inconclusive
CCOC(=O)C1=CNS(=O)(=O)NC1c1cccc(O)c1 (stereo unspecified)	none (no result: Pf growth 96h, Pf growth 48h)
O=C(Nc1nc2ccccc2s1)c1ccc(OCC2CCCO2)cc1 (stereo unspecified)	HCMV inh -88, HCV inh 7.9µM
O=C(NCCCN1CCCC1=O)c1ccc(OCc2ccccc2)cc1	none (no result: Pf growth 48h)
Cc1c(C(=O)Nc2cnn(C(C)(C)C(=O)NCc3ccco3)c2)oc2ccccc12	none (no result: Pf growth 96h, Pf growth 48h, HCV inh)
Cc1nc(Nc2ccc(S(N)(=O)=O)cc2)sc1C(=O)Nc1ccccc1	HCMV inh -69, HCV inh inconclusive
CCc1ccc(C(=O)c2cn(CC(=O)Nc3cc(OC)ccc3OC)c3ccc(C)cc3c2=O)cc1	none (no result: Pf growth 96h, Pf growth 48h, HCV inh)
CNS(=O)(=O)c1cn(CC(=O)Nc2ccc(F)cc2F)cc1S(=O)(=O)NC	none (no result: Pf growth 96h, Pf growth 48h, HCV inh)
COCCNC(=O)CCn1c(=O)c2cc(OC)c(OC)cc2n(CC(=O)Nc2ccc(F)c(Cl)c2)c1=O	none (no result: Pf growth 96h, Pf growth 48h, HCV inh)
Cc1ccc(NC(=S)NCc2ccccn2)cc1	none
COc1ccc(NC(=O)c2cc3c(s2)-c2c(C)cccc2OC3)c(OC)c1	none (no result: Pf growth 96h, Pf growth 48h, HCV inh)
Cc1nn(CC(=O)NCc2ccc(N(C)C)cc2)c(=O)c2c(C)n(-c3ccc(Cl)cc3)nc12	none (no result: Pf growth 96h, Pf growth 48h, HCV inh)
O=C(CCCN1C(=O)c2cccc3cccc(c23)C1=O)NC1CCS(=O)(=O)C1 (stereo unspecified)	Pf growth 96h 11.7µM, Pf growth 48h inconclusive
CC(C)Nc1ncnc2ccc(Br)cc12	HCMV inh -96, Pf growth 48h inconclusive, HCV inh inconclusive
COc1ccc(/C=N\NC(=O)c2ccccc2)cc1COc1ccccc1	Pf growth 96h 11.7µM, Pf growth 48h inconclusive
CCOC(=O)c1c(-c2ccccc2)csc1NC(=O)c1ccc(S(=O)(=O)N2CC(C)OC(C)C2)cc1 (stereo unspecified)	Pf growth 96h 9.3µM, Pf growth 48h 10µM
COc1ccc(OC)c(NC(=O)CSc2nc3ccccc3c(=O)n2CCC(=O)NC2CCCCC2)c1	none (no result: Pf growth 96h, Pf growth 48h, HCV inh)
